4 compounds from PubChem BioAssay can be followed below.

Records with an inconclusive call do not appear. The source made the active and inactive calls.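 How the source made its calls, unless noted: active means normalized viability below 100% at a tested concentration; inactive means the rest.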

Assay [1] in a line: growth inhibition of DIPG glioma cells, dose response, cell-based, SU-DIPG-XIII, MIPE4.0, CellTiter-Glo, qHTS (AID 1347061; cut-off not given, nearly all actives have AC50 up to about 37 µM;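 further: cells exposed to compound for 48 hours before readout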). To be noted: SU-DIPG-XIII viability, CellTiter-Glo ATP luminescence. On the technique in general: ATP-based viability assays read luminescence as a measure of living cells.
A short description of assay [2]: growth inhibition of DIPG glioma cells, dose response, cell-based, JHH-DIPG-1, MIPE4.0, CellTiter-Glo, qHTS (AID 1347062; cut-off not given, nearly all actives have AC50 up to about 27 µM;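 on AC50: cells exposed to compound for two days before readout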). The note with it: JHH-DIPG-1 viability, CellTiter-Glo ATP luminescence.
Assay [3] is described as follows: growth inhibition of DIPG glioma cells, dose response, cell-based, SU-DIPG-IV, MIPE4.0, CellTiter-Glo, qHTS (AID 1347063; cut-off not given, nearly all actives have AC50 up to about 30 µM;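 further: compound exposure lasted 48 hours before the viability readout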). The note with it: SU-DIPG-IV viability, CellTiter-Glo ATP luminescence.
Assay [4] can be described thus: growth inhibition of DIPG glioma cells, dose response, cell-based, SU-DIPG-XIII, MIPE5.0, CellTiter-Glo, qHTS (AID 1347064; cut-off not given, nearly all actives have AC50 up to about 23 µM;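 on AC50: cells exposed to compound for 48 hours before the viability read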). To be noted: SU-DIPG-XIII viability, CellTiter-Glo ATP luminescence.
Assay [5] can be described thus: viability loss in pontine glioma line – cell-based, SU-DIPG-XXV, MIPE5.0, CellTiter-Glo, qHTS, dose response (AID 1347065; cut-off not given, nearly all actives have AC50 up to about 26 µM;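 further: cells exposed to compound for 48 hours before ATP readout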). The note with it: CellTiter-Glo ATP luminescence.
Assay [6] is described as follows: SU-DIPG-VI glioma cell viability, MIPE4.0 library, CellTiter-Glo luminescence, qHTS (AID 1347066; cut-off not given, nearly all actives have AC50 up to about 30 µM;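 further: cells exposed to compound for 48 hours before readout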). The note with it: CellTiter-Glo ATP luminescence.
Assay [7] is described as follows: JHH-DIPG-1 glioma cell viability, MIPE5.0 library, CellTiter-Glo luminescence, qHTS (AID 1347067; cut-off not given, nearly all actives have AC50 up to about 26 µM;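 further: cells exposed to compound for 48 hours before readout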). The note with it: JHH-DIPG-1 glioma viability, CellTiter-Glo ATP luminescence.
Assay [8] is described as follows: SU-DIPG-XXV glioma cell viability, MIPE5.0 library, qHTS (AID 1347068; cut-off not given, nearly all actives have IC50 up to about 30 µM;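 further: cells exposed to compound for 48 hours before viability readout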).
Assay [9] in a line: ovarian cancer cell viability with rucaparib, profiling panel, oncology-focused library, rucaparib conditional (AID 1508598). To be noted: patient-derived ovarian cancer cells, CellTiter-Glo viability, 144 h, stronger effect = lower value.
The nature of assay [10]: growth inhibition of DIPG glioma cells, dose response, cell-based, SU-DIPG-XVII, MIPE5.0, CellTiter-Glo, qHTS (AID 1347060; cut-off not given, nearly all actives have AC50 up to about 26 µM). To be noted: SU-DIPG-XVII viability, CellTiter-Glo ATP luminescence.
Assay [11] in a line: sensitizers of A549 cells to miR-34 induction, primary screen, imaging, A549 dox-inducible miR-34, nuclei and caspase counts (AID 1347080;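 active means compounds whose cell count with miR-34 switched on is under 0.7 times the count with it off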). The note with it: A549 miR-34 inducible, Hoechst nuclei count, 48 h.
Assay [12] in a line: survival rescue of mitochondrial mutant cells in low glucose, primary screen, MELAS cybrids, Rieske KO mouse fibroblasts, CellTiter-Glo (AID 1508586;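 active means mean z-score across replicates of 1.96 or higher in either the MELAS or the Rieske mutant cell line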;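 further: z relative to plate mean and SD of compound and empty wells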).

As for `Cc1cc(Nc2nc(N[C@@H](C)c3ncc(F)cn3)ncc2Cl)n[nH]1`, the AC50 in assay [1] was 16.6 µM (active); in assay [2], 9.35 µM (active); in assay [3] it was 13.2 µM (active); in [4] it was 1.48 µM (active); in [5], 0.661 µM (active); in assay [6], 9.35 µM (active). Further, in assay [7], the AC50 is 0.934 µM (active). In addition, the IC50 in assay [8] is 1.48 µM (active). The viability was 99.3% (active) in assay [9] (at 0.000305 µM, OCI-C5x cells, with rucaparib 10 µM, 100% = cells with rucaparib alone); 105% (inactive) in assay [9] (at 0.000305 µM, OCI-C5x cells, without rucaparib); 91% (active) in [9] (at 0.000305 µM, OCI-P5x cells, with rucaparib 20 µM, 100% = cells with rucaparib alone); 91.4% (active) in [9] (at 0.000305 µM, OCI-P5x cells, without rucaparib); 112% (inactive) in assay [9] (at 0.00122 µM, OCI-C5x cells, with rucaparib 10 µM, 100% = cells with rucaparib alone); 112% (inactive) in assay [9] (at 0.00122 µM, OCI-C5x cells, without rucaparib). The viability in assay [9] (at 0.00122 µM, OCI-P5x cells, with rucaparib 20 µM, 100% = cells with rucaparib alone) was 92.4% (active); in assay [9] (at 0.00122 µM, OCI-P5x cells, without rucaparib), 97.8% (active); in [9] (at 0.00488 µM, OCI-C5x cells, with rucaparib 10 µM, 100% = cells with rucaparib alone), 106% (inactive); in assay [9] (at 0.00488 µM, OCI-C5x cells, without rucaparib), 115% (inactive); in assay [9] (at 0.00488 µM, OCI-P5x cells, with rucaparib 20 µM, 100% = cells with rucaparib alone) it was 102% (inactive); in [9] (at 0.00488 µM, OCI-P5x cells, without rucaparib), 99.3% (active). For the same compound, the viability was 112% (inactive) in assay [9] (at 0.0195 µM, OCI-C5x cells, with rucaparib 10 µM, 100% = cells with rucaparib alone); 102% (inactive) in [9] (at 0.0195 µM, OCI-C5x cells, without rucaparib); 101% (inactive) in assay [9] (at 0.0195 µM, OCI-P5x cells, with rucaparib 20 µM, 100% = cells with rucaparib alone); 99.8% (active) in [9] (at 0.0195 µM, OCI-P5x cells, without rucaparib); 102% (inactive) in [9] (at 0.0781 µM, OCI-C5x cells, with rucaparib 10 µM, 100% = cells with rucaparib alone); 104% (inactive) in [9] (at 0.0781 µM, OCI-C5x cells, without rucaparib). The viability in [9] (at 0.0781 µM, OCI-P5x cells, with rucaparib 20 µM, 100% = cells with rucaparib alone) is 96.5% (active); in [9] (at 0.0781 µM, OCI-P5x cells, without rucaparib), 101% (inactive); in assay [9] (at 0.313 µM, OCI-C5x cells, with rucaparib 10 µM, 100% = cells with rucaparib alone) it was 97.7% (active); in assay [9] (at 0.313 µM, OCI-C5x cells, without rucaparib) it was 102% (inactive); in assay [9] (at 0.313 µM, OCI-P5x cells, with rucaparib 20 µM, 100% = cells with rucaparib alone), 85.8% (active); in assay [9] (at 0.313 µM, OCI-P5x cells, without rucaparib), 99.9% (active). In addition, the viability in assay [9] (at 1.25 µM, OCI-C5x cells, with rucaparib 10 µM, 100% = cells with rucaparib alone) is 78.7% (active); in assay [9] (at 1.25 µM, OCI-C5x cells, without rucaparib) it was 101% (inactive); in [9] (at 1.25 µM, OCI-P5x cells, with rucaparib 20 µM, 100% = cells with rucaparib alone), 80.1% (active); in [9] (at 1.25 µM, OCI-P5x cells, without rucaparib), 86.6% (active); in [9] (at 5 µM, OCI-C5x cells, with rucaparib 10 µM, 100% = cells with rucaparib alone), 46.6% (active); in assay [9] (at 5 µM, OCI-C5x cells, without rucaparib), 55.9% (active). Moreover, the viability in assay [9] (at 5 µM, OCI-P5x cells, with rucaparib 20 µM, 100% = cells with rucaparib alone) was 30.7% (active); in assay [9] (at 5 µM, OCI-P5x cells, without rucaparib) it was 24.9% (active).
As for `CC(=O)N1CCN(CCOc2ccc(C3CCN(C4=Nn5c(nnc5C(F)(F)F)CC4)CC3)cc2)CC1`, the call in assay [10] was inactive. Further, the fold change is 0.859 (inactive) in assay [11] (stronger effect = lower value, cell number ratio, induced over uninduced) and 0.882 in [11] (measured here: relative caspase fold change +Dox/-Dox). In addition, the cell count in assay [11] (measured here: total cells with miR-34 induction, stronger effect = lower value) stood at 5930; in assay [11] (measured here: total cells without miR-34 induction) it was 6900. Further, the z-score in [12] (MELAS cybrid survival, CellTiter-Glo 48 h, stronger effect = higher value) is -0.00811 (inactive); in assay [12] (Rieske KO mouse fibroblast survival, CellTiter-Glo 72 h), -0.339.
On to `CO[C@H]1/C=C/O[C@@]2(C)Oc3c(C)c(O)c4c(O)c(c5c(c4c3C2=O)=NC2(CCN(CC(C)C)CC2)N=5)NC(=O)/C(C)=C/C=C/[C@H](C)[C@H](O)[C@@H](C)[C@@H](O)[C@@H](C)[C@H](OC(C)=O)[C@@H]1C`, for which the compound was called inactive in [1], in assay [2], in assay [3] and in [4].
With `O=[N+]([O-])c1ccc(Nc2ccccc2-c2ccccc2)c2nonc12`, the outcome in assay [1], in [2] and in assay [3] was inactive. Besides, the concentration at half-maximal activity (AC50) in [4] was 23.5 µM (active); in assay [5], 18.6 µM (active); in assay [6], 20.9 µM (active); in [7] it was 23.5 µM (active).

A word on the AC50: it is the concentration giving half of the maximal activity seen. A word on the IC50: it is the concentration at which inhibition is half-maximal. For orientation: viability means a read-out of living cells in per cent, often relative to untreated cells.
